Where “and” joins values, the source holds several entries; their conditions need not be identical. Equal values may be shown once. Hit rate of the full screen: of about 5,500 compounds, about 2,000 (36%) were called active. About 18% were inconclusive and are not listed. No stated cut-off is given here; in the data, active means normalized growth mostly below about 0.91 (no sharp cut-off); inconclusive means no clear call, values can overlap the other calls; inactive means mostly above about 0.92. The list shows a part of the results.
Assay: chemical genetic growth profiling, strain panel (AID 1159580);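 further: tested at 20 µM; growth read once vehicle control cultures reached saturation at 30 °C; 1 = growth at the plate median or of vehicle wells; lower values mean less growth of the strain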
Conditions: S. cerevisiae deletion strains, growth OD

Measured: normalized growth

O=C(O)CCCCC1SCC2NC(=O)NC21 (stereo not drawn)
inactive: locus YAL013W, strain DEP1, hits give low values 1.02 | locus YAL021C, strain ccr4, hits give low values 0.999 | locus YAL026C, strain drs2, hits give low values 0.994 | locus YAL030W, strain snc1, hits give low values 0.995 | locus YBL061C, strain skt5, hits give low values 0.989 | locus YBR009C, strain hhf1, hits give low values 0.997 | locus YBR021W, strain FUR4, hits give low values 0.977 | locus YBR023C, strain chs3, hits give low values 0.979 | locus YBR171W, strain sec66, hits give low values 0.996 | locus YBR229C, strain ROT2, hits give low values 1 | locus YBR231C, strain swc5, hits give low values 0.998 | locus YBR279W, strain paf1, hits give low values 0.997 | locus YCL011C, strain gbp2, hits give low values 0.995 | locus YCL016C, strain dcc1, hits give low values 0.995 | locus YCL029C, strain bik1, hits give low values 0.998 | locus YCL061C, strain MRC1, hits give low values 1 | locus YCL069W, strain vba3, hits give low values 0.97 | locus YCR088W, strain abp1, hits give low values 0.981 | locus YDL005C, strain med2, hits give low values 0.98 | locus YDL035C, strain GPR1, hits give low values 0.996 | locus YDL040C, strain nat1, hits give low values 1 | locus YDL074C, strain BRE1, hits give low values 1.01 | locus YDL101C, strain DUN1, hits give low values 0.989 | locus YDL134C, strain PPH21, hits give low values 1 | locus YDL185W, strain tfp1, hits give low values 0.997 | locus YDL192W, strain arf1, hits give low values 1.01 | locus YDR001C, strain nth1, hits give low values 0.985 | locus YDR069C, strain doa4, hits give low values 0.973 | locus YDR101C, strain arx1, hits give low values 0.98 | locus YDR137W, strain rgp1, hits give low values 0.983 | locus YDR150W, strain NUM1, hits give low values 1.02 | locus YDR159W, strain sac3, hits give low values 1.02 | locus YDR162C, strain NBP2, hits give low values 1.01 | locus YDR195W, strain ref2 1.01 | locus YDR297W, strain sur2, hits give low values 0.996 | locus YDR318W, strain mcm21, hits give low values 1 | locus YDR334W, strain swr1, hits give low values 0.984 | locus YDR335W, strain msn5, hits give low values 0.986 | locus YDR388W, hits give low values 1 | locus YDR392W, strain spt3, hits give low values 0.996 | locus YDR502C, strain sam2, hits give low values 0.994 | locus YEL003W, strain gim4, hits give low values 0.984 | locus YEL037C, strain rad23, hits give low values 0.992 | locus YEL061C, strain CIN8 (second series), hits give low values 1 | locus YEL061C, strain CIN8, hits give low values 1.02 | locus YER015W, strain faa2, hits give low values 0.979 | locus YER016W, strain bim1, hits give low values 0.988 | locus YER110C, hits give low values 1 | locus YER111C, strain swi4, hits give low values 1 | locus YER155C, strain BEM2 (second series), hits give low values 0.985 | locus YER155C, strain BEM2, hits give low values 0.999 | locus YER167W, strain BCK2, hits give low values 1 | locus YFR010W, strain ubp6, hits give low values 0.995 | locus YGL078C, strain dbp3, hits give low values 0.99 | locus YGL086W, strain mad1, hits give low values 0.993 | locus YGL167C, strain pmr1, hits give low values 0.99 | locus YGL173C, strain kem1, hits give low values 0.985 | locus YGL227W, strain vid30, hits give low values 1 | locus YGL240W, strain doc1, hits give low values 0.985 | locus YGL248W, strain PDE1, hits give low values 1 | locus YGL253W, strain hxk2, hits give low values 0.985 | locus YGR078C, strain PAC10, hits give low values 1.05 | locus YGR135W, strain pre9, hits give low values 0.999 | locus YGR252W, strain gcn5, hits give low values 0.944 | locus YHR013C, strain ard1, hits give low values 0.988 | locus YHR027C, strain rpn1, hits give low values 0.989 | locus YHR030C, strain SLT2, hits give low values 1.02 and 1.01 | locus YHR079C, strain IRE1 (second series), hits give low values 1.02 | locus YHR079C, strain IRE1, hits give low values 1.01 | locus YHR094C, strain hxt1, hits give low values 1 | locus YHR129C, strain ARP1, hits give low values 1.01 | locus YHR142W, strain chs7, hits give low values 0.982 | locus YHR200W, strain rpn10, hits give low values 0.996 | locus YIL066C, strain RNR3, hits give low values 1.01 | locus YIL073C, strain SPO22, hits give low values 1.02 | locus YIL125W, strain kgd1, hits give low values 0.987 | locus YIR030C, strain dcg1, hits give low values 1.01 | locus YJL092W, strain hpr5, hits give low values 0.986 | locus YJL095W, strain BCK1 (second series), hits give low values 0.998 | locus YJL095W, strain BCK1, hits give low values 1.02 and 1 | locus YJL115W, strain asf1, hits give low values 0.996 | locus YJL129C, strain trk1, hits give low values 0.954 | locus YJL134W, strain LCB3, hits give low values 1.01 | locus YJL154C, strain vps35, hits give low values 0.994 | locus YJL164C, strain tpk1, hits give low values 1 | locus YJL166W, strain qcr8, hits give low values 0.965 | locus YJL168C, strain set2, hits give low values 0.993 | locus YJL187C, strain SWE1 (second series), hits give low values 1

From PubChem BioAssay AID1159580 (chemical genetic matrix, 2015)
